Measured values as given in PubChem BioAssay (NCI).
Compounds without any hit were thinned out: in the full panel of roughly 79,000, 15% have a hit. Active and inactive are the calls of the source. Rule as the data show it: active = growth inhibition above about 70%; inactive = the rest.

Legend:
[1] = NCI Yeast Anticancer Drug Screen. Data for the rad52 strain (AID 147);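 also: 0% = growth of vehicle-treated control cultures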; details: S. cerevisiae rad52 mutant growth inhibition, stronger effect = higher value
Summary of the method: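 Inhibition of yeast growth, referenced to vehicle controls, was the measured output for a strain with defective DNA damage repair.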

[2] = NCI Yeast Anticancer Drug Screen. Data for the wt1 strain (AID 149);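 also: 0% = growth of vehicle-treated wt1 cultures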; details: S. cerevisiae wt1 strain (SPY 50644) growth inhibition, stronger effect = higher value
Summary of the method: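 Compounds are added to wt1 yeast cultures. Growth is then measured. Inhibition is expressed relative to vehicle-treated controls.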

[3] = NCI Yeast Anticancer Drug Screen. Data for the rad50EPP+ strain (AID 151);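 also: 0% = growth of vehicle-treated control cultures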; details: S. cerevisiae rad50 mutant strain, stronger effect = higher value
Summary of the method: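 Genetically defined yeast (rad50EPP+, DNA damage repair alteration) is grown with compound, and inhibition of growth is expressed relative to vehicle-treated controls.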

[4] = NCI Yeast Anticancer Drug Screen. Data for the mgt1 strain (AID 153); details: S. cerevisiae mgt1 mutant growth inhibition, stronger effect = higher value
Summary of the method: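 In the mgt1 strain, test compounds were added and growth inhibition was determined relative to vehicle-treated controls.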

[5] = NCI Yeast Anticancer Drug Screen. Data for the rad50 strain (AID 155);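 also: 0% = growth of vehicle-only cultures of the same strain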; details: S. cerevisiae rad50 strain growth inhibition, stronger effect = higher value
Summary of the method: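 Inhibition values express reduced yeast growth in compound-treated cultures relative to vehicle-treated controls.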

[6] = NCI Yeast Anticancer Drug Screen. Data for the mec2-1 strain (AID 157); details: S. cerevisiae mec2-1 strain, stronger effect = higher value
Summary of the method: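 Each compound was tested on mec2-1 yeast, a strain altered in DNA damage repair or cell cycle control. Growth inhibition is reported relative to vehicle.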

[7] = NCI Yeast Anticancer Drug Screen. Data for the rad14 strain (AID 159);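 also: 0% = growth of vehicle-treated control cultures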; details: S. cerevisiae rad14 strain growth inhibition, stronger effect = higher value
Summary of the method: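 A mutant yeast strain defective in DNA damage repair is treated with compound; inhibition of its growth is scored against untreated, vehicle-exposed cultures.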

[8] = NCI Yeast Anticancer Drug Screen. Data for the sgs1 mgt1 strain (AID 161);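 also: 0% = growth of cultures given vehicle only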; details: S. cerevisiae sgs1 mgt1 strain, stronger effect = higher value
Summary of the method: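 Inhibition of yeast growth, normalised to vehicle-treated controls, is reported for a strain bearing genetic alterations in DNA damage repair.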

[9] = NCI Yeast Anticancer Drug Screen. Data for the CLN2oe strain (AID 163);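 also: 0% = growth of vehicle-only control cultures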; details: S. cerevisiae CLN2oe strain, stronger effect = higher value
Summary of the method: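 First, the altered yeast strain was treated with each compound; second, its growth was measured; finally, inhibition was derived by comparison with vehicle controls.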

[10] = NCI Yeast Anticancer Drug Screen. Data for the cln2 rad14 strain (AID 165);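 also: 0% = growth equal to vehicle treated cultures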; details: S. cerevisiae cln2 rad14 strain, stronger effect = higher value
Summary of the method: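 Test compounds were added to cln2 rad14 yeast cultures; inhibition of growth was then determined by comparison with vehicle treatment.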

[11] = NCI Yeast Anticancer Drug Screen. Data for the bub3 strain (AID 167); details: S. cerevisiae bub3 mutant strain, stronger effect = higher value
Summary of the method: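 Steps: expose the mutant yeast strain to compound; grow alongside vehicle-treated cultures; measure growth; express inhibition against the vehicle cultures.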

[12] = NCI Yeast Anticancer Drug Screen. Data for the wt2 strain (AID 169);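 also: 0% = growth of vehicle-treated yeast cultures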; details: S. cerevisiae wt2 strain growth inhibition, stronger effect = higher value
Summary of the method: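 The panel's yeast strains carry defined changes in DNA repair or cell cycle genes. Each strain is grown with compound, and growth loss is scored relative to vehicle.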

[13] = NCI Yeast Anticancer Drug Screen. Data for the sgs1 strain (AID 173);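 also: 0% = growth of vehicle-only control cultures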; details: S. cerevisiae sgs1 mutant, stronger effect = higher value
Summary of the method: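 Vehicle-treated cultures served as reference for growth inhibition of a yeast strain altered in DNA damage repair or cell cycle control after compound exposure.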

[14] = NCI Yeast Anticancer Drug Screen. Data for the mlh1 rad18 strain (AID 175); details: S. cerevisiae mlh1 rad18 strain growth inhibition, stronger effect = higher value
Summary of the method: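 Inhibition values reflect reduced growth of mutant yeast versus vehicle-treated controls following compound exposure; the mutations affect DNA damage repair.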

[15] = NCI Yeast Anticancer Drug Screen. Data for the rad18 strain (AID 177); details: S. cerevisiae rad18 mutant growth inhibition, stronger effect = higher value
Summary of the method: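 Steps: expose repair-mutant yeast to compound; measure growth; express as inhibition relative to vehicle control.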

[16] = at 5.0 µM (retest, dose inferred, filed as 0.5)
[17] = at 50.0 µM (retest, dose inferred, filed as 5.0)

Measured: growth inhibition

C/C=C/SC(=Nc1ccccc1)Nc1ccccc1
inactive: [1]; at 1.2 µM -3% | [1]; at 3.7 µM -5% | [1]; at 11.0 µM -6% | [1]; at 33.0 µM -6% | [2]; at 1.2 µM -3% | [2]; at 3.7 µM 0% | [2]; at 11.0 µM -7% | [2]; at 33.0 µM -15% | [3]; at 1.2 µM 3% | [3]; at 3.7 µM 3% | [3]; at 11.0 µM 11% | [3]; at 33.0 µM 23% | [3]; at 100.0 µM 39% | [4]; at 1.2 µM -6% | [4]; at 3.7 µM -8% | [4]; at 11.0 µM -9% | [4]; at 33.0 µM -13% | [5]; at 1.2 µM -5% | [5]; at 3.7 µM -7% | [5]; [16] -10% | [5]; at 11.0 µM -7% | [5]; at 33.0 µM -8% | [6]; at 1.2 µM -6% | [6]; at 3.7 µM -5% | [6]; [16] -9% | [6]; at 11.0 µM -9% | [6]; at 33.0 µM -8% | [6]; [17] 67% | [6]; at 50.0 µM 49.2% | [7]; at 1.2 µM -4% | [7]; at 3.7 µM -4% | [7]; at 11.0 µM -5% | [7]; at 33.0 µM -4% | [8]; [16] -5% | [9]; at 1.2 µM -9% | [9]; at 3.7 µM -18% | [9]; at 11.0 µM -15% | [9]; at 33.0 µM -24% | [10]; [16] 2% | [10]; [17] 33% | [10]; at 50.0 µM 2.3% | [11]; at 1.2 µM 10% | [11]; at 3.7 µM 8% | [11]; [16] 10% | [11]; at 11.0 µM 7% | [11]; at 33.0 µM -12% | [11]; [17] 36% | [12]; at 1.2 µM -3% | [12]; at 3.7 µM -3% | [12]; at 11.0 µM -7% | [12]; at 33.0 µM -9% | [13]; at 1.2 µM -4% | [13]; at 3.7 µM -5% | [13]; at 11.0 µM -7% | [13]; at 33.0 µM -3% | [14]; [16] -10% | [14]; at 50.0 µM 66.3% | [15]; at 1.2 µM -2% | [15]; at 3.7 µM -5% | [15]; at 11.0 µM -8% | [15]; at 33.0 µM -9%
active: [1]; at 100.0 µM 99% | [2]; at 100.0 µM 97% | [4]; at 100.0 µM 98% | [5]; [17] 78% | [5]; at 50.0 µM 88% | [5]; at 100.0 µM 98% | [6]; at 100.0 µM 98% | [7]; at 100.0 µM 99% | [8]; [17] 71% | [8]; at 50.0 µM 90.8% | [9]; at 100.0 µM 97% | [11]; at 50.0 µM 92.5% | [11]; at 100.0 µM 98% | [12]; at 100.0 µM 98% | [13]; at 100.0 µM 98% | [14]; [17] 70% | [15]; at 100.0 µM 98%
